Consider six molecules from PubChem BioAssay (NCATS).

The structures appear in SMILES notation. Unmarked numbers belong to inactive results. Results filed as inconclusive are left out. Active and inactive are the calls of the source. Unless noted, calls come from the whole dose curve; as a rule, active = well fitted curve in the direction sought with a large enough effect; inconclusive = small, poorly fitted or top-dose-only effect, or another doubt; inactive = no such curve, though single readings can be large; an effect the other way counts as inactive or inconclusive.

Test [1] in a line: AP1 Signaling Pathway (AID 357; active = well fitted curve in either direction with a large enough effect, not every such curve was filed as active;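 note: ME-180 reporter cells stimulated with EGF at its EC50 level; % is set by controls: 0 for no effect and ±100 for the full control effect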). The note with it: ME-180 AP-1-bla reporter, EGF-induced, beta-lactamase ratio, 5 h; at 7.69 µM (top of the series) unless noted. Summed up:
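Modulation of EGF-driven AP-1 transcription was assessed with a beta-lactamase reporter in ME-180 cells. Compound and EC50 EGF were co-incubated 5 hours at 37 °C before 2.5-hour CCF4 loading at room temperature and dual-emission reading.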

Test [2] has as its target Cytochrome P450 1A2 (Homo sapiens) (UniProt P05177). The test can be described thus: p450-cyp1a2 (AID 410; calls by dose curve; note: potency is the fitted concentration of half-maximal effect;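 for activity change, negative = inhibition: -100% = full effect of reference inhibitor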). Summed up: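 Luminescent readout of luciferin formed from Luciferin-ME by human CYP1A2; data normalized against complete inhibition by 57 uM furafylline. Enzyme 20nM, substrate 100uM at Km, 100mM KPO4 buffer, 60 min reaction at room temperature.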
Test [3] can be described thus: Stat Signaling Pathway (AID 446; active = well fitted curve in either direction with a large enough effect, not every such curve was filed as active;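 note: ME-180 cervical cancer cells given 40 pM IL-6 alongside compound; SIE-controlled beta-lactamase reporter measured as 460/530 nm FRET emission ratio; % is set by controls: 0 for no effect and ±100 for the full control effect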). Conditions: ME-180 (cervical carcinoma) SIE beta-lactamase reporter, IL-6 stimulated, 5 h; at 7.69 µM (top of the series) unless noted. Summed up:
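ME-180 SIE-bla cells; overnight plating; cpd + IL-6 40 pM, 5 h, 37 C; LiveBLAzer 2.5 h RT; 460/530 nm emission ratio. Normalized to 300 pM IL-6 and 125 nM JAK inhibitor controls.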

The target of test [4] is Glucocorticoid receptor (Homo sapiens) (UniProt P04150). The test can be described thus: GR-GFP Redistribution (AID 450;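 active = compounds whose dose series gives a full or clear partial fitted curve of increased nuclear translocation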; note: potency is the fitted concentration of half-maximal effect). The note with it: U2OS GR-GFP nuclear translocation, laser cytometry, 2 h.
Chain of Glucocorticoid receptor (Homo sapiens) (P04150 whole entry, looked up, the tested form may be a part): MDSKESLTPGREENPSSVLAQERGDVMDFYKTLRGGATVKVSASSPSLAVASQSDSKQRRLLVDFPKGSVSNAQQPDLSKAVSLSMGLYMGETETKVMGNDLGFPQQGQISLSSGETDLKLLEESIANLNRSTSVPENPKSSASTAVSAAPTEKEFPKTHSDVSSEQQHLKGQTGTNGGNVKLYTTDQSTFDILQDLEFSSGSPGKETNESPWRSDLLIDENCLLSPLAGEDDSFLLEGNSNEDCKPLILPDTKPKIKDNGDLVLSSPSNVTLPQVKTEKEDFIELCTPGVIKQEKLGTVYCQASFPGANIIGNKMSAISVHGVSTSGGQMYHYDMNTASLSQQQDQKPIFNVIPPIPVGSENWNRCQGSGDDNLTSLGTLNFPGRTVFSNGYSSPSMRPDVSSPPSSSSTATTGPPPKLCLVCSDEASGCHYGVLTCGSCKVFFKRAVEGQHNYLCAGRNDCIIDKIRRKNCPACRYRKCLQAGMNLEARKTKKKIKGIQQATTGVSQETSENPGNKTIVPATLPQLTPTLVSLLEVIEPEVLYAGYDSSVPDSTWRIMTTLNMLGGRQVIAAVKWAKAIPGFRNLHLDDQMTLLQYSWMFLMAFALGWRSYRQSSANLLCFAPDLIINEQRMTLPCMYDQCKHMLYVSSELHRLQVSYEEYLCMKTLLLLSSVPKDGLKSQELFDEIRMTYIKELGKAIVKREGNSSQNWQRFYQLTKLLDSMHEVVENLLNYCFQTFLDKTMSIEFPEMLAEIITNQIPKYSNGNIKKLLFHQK
Test [5] has the same target. The test can be described thus: GR-EFC Redistribution (AID 451; calls by dose curve; note: potency is the fitted concentration of half-maximal effect). The note with it: CHO-K1 GR-EFC translocation, beta-gal luminescence, 2 h. In a few lines: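 Translocation of GR-ED fusion to nuclear EA restores b-gal, read by luminescence after 1 h room-temperature detection. Engineered CHO-K1 biosensor cells, 1,000/well, exposed 2 h at 37 C to titrations up to 46 uM final.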

In test [6] the target is Mitogen-activated protein kinase 10 (Mus musculus) (UniProt Q61831). The test can be described thus: JNK3 AlphaScreen Assay (AID 530; active = well fitted curve in either direction with a large enough effect, not every such curve was filed as active;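 note: kinase came from lysate of stimulated human HepG2 cells; signal reports phosphorylation of biotinylated GST-cJun 1-79 at Ser73 with 10 µM ATP; % is set by controls: 0 for no effect and ±100 for the full control effect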). In a few lines:
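Compound titrations were preincubated 15 minutes at room temperature with substrate, antibody and pre-activated JNK3-containing HepG2 lysate. Reactions were started with 10 uM ATP and stopped with EDTA-containing bead buffer for AlphaScreen detection.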

The target in test [7] is 3',5'-cyclic-AMP phosphodiesterase 4B (Homo sapiens) (UniProt Q07343). Briefly: qHTS Assay for Inhibitors of PDE-IV (AID 607; active = well fitted activation curve with a large enough effect in the main read-out, with a control signal flat, not every such curve was filed as active; note: % of control where 0% means no effect). Summed up:
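ACTOne HEK293 cells carry a modified cAMP-gated CNG channel and express endogenous PDE4; plated 1000 cells/well, compounds up to 22.9 uM final. Membrane-potential dye fluorescence (ex 535/em 590) was read; parental cells received 10 uM forskolin + 100 uM RO 20-1724.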

For test [8], the target named is Cytochrome P450 2C9 (Homo sapiens) (UniProt P11712). The test can be described thus: qHTS Assay for Inhibitors and Substrates of Cytochrome P450 2C9 (AID 883). Note: % is set by controls: 0 for no effect and ±100 for the full control effect; nearly all actives have a fitted effect of over 60% in size. Summed up:
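Inhibition of CYP2C9 is scored as loss of luminescence, with 57uM sulphaphenazole defining 100% inhibition. Substrate Luciferin-H is used at 100uM, equal to its KM; enzyme at 10nM in 25mM KPO4, 60 min at 37C with NADPH regeneration.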

Test [9] concerns the target Cytochrome P450 3A4 (Homo sapiens) (UniProt P08684). The test can be described thus: qHTS Assay for Activators of Cytochrome P450 3A4 (AID 885). Note: nearly all actives have a fitted effect of over 65% in size. In a few lines: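 20nM CYP3A4 + 25uM Luciferin-PPXE (=KM), 200mM KPO4; cpd 10 min RT; NADPH regen, 60 min RT; stop w/ detection buffer, 20 min; luminescence. Normalized to 57 uM ketoconazole.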
Test [10] can be described thus: qHTS Assay for Identification of Small Molecule Antagonists for NFkB Signaling Pathway (AID 895; active = well fitted inhibition curve with a large enough effect in the signal ratio, with a control signal flat, not every such curve was filed as active; the % refers to the signal ratio; note: % is set by controls: 0 for no effect and ±100 for the full control effect). Summed up:
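Beta-lactamase reporter read-out (460 and 530 nm emission ratio, 405 nm excitation, 2 hrs substrate loading RT) after 5 hr stimulation with 10 pM TNF alpha in compound-treated NFkB-bla ME-180 cells in low-serum medium.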

The target of test [11] is Cytochrome P450 2C19 (Homo sapiens) (UniProt P33261). Briefly: qHTS Assay for Inhibitors and Substrates of Cytochrome P450 2C19 (AID 899). Note: % is set by controls: 0 for no effect and ±100 for the full control effect; nearly all actives have a fitted effect of over 60% in size. In a few lines:
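5nM enzyme + 10uM Luciferin-H EGE (=KM), 50mM KPO4; cpd pin-transferred, 10 min 37C; NADPH regen, 60 min 37C; stopped w/ luciferin detection reagent, 20 min; luminescence. Normalized to 57uM ketoconazole (AC100).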

A short description of test [12]: qHTS Assay for Identification of Small Molecule Agonists for Thrombopoietin (TPO) Signaling Pathway (AID 917). Note: % is set by controls: 0 for no effect and ±100 for the full control effect. In a few lines:
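Luminescence from a Glycoprotein IIb promoter–driven luciferase reporter served as read-out in murine Ba/F3 cells carrying the human TPO receptor. Cells, deprived of IL-3 overnight, received compounds with 26 pM TPO and were incubated 24 hrs at 37 C.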

In test [13] the target is Muscarinic acetylcholine receptor M1 (Rattus norvegicus) (UniProt P08482). Briefly: qHTS Assay for Antagonists of Acetylcholine Muscarinic M1 Receptor: Kinetic Measurement of Intracellular Calcium Response (AID 943). Note: potency is the fitted concentration of half-maximal effect; nearly all actives have a fitted effect of over 75% in size. Summed up: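 Rat M1-CHO cells, 2000/well, overnight → Fluo-4 no-wash dye with probenecid, 1 h 37C → compound 10 min, room temp → basal read 6 s → carbachol EC80 (100 nM) → 4 min kinetic read; peak/basal.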
Chain of Muscarinic acetylcholine receptor M1 (Rattus norvegicus) (P08482 whole entry, looked up): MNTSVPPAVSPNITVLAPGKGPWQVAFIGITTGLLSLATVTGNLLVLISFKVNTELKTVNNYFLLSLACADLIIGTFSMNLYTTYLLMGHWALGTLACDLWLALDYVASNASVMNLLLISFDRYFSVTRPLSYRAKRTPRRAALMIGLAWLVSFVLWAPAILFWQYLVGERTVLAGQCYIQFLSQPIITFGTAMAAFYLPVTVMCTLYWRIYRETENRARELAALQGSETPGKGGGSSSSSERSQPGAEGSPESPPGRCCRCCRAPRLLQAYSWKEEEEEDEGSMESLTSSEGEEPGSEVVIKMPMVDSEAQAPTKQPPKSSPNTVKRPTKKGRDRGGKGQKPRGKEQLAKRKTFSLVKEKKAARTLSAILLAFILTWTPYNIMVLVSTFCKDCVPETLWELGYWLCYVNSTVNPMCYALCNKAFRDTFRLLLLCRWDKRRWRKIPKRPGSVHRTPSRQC

Test [14] has the same target. The test can be described thus: qHTS Assay for Antagonists of Acetylcholine Muscarinic M1 Receptor: Measurement of IP-One Response (AID 944). Note: nearly all actives have a fitted effect of over 75% in size. Note: potency is the fitted concentration of half-maximal effect. Summed up: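 M1-CHO (rat), 2000 cells/well, overnight recovery; cpd 10 min; carbachol EC80 (200 nM), 30 min, HEPES buffer + 50 mM LiCl pH 7.4; IP-One HTRF, Ex 337, Em 620/665 nm.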
In test [15] the target is Pyruvate kinase (Leishmania mexicana) (UniProt Q27686). Briefly: qHTS Validation Assay for Inhibitors of Leishmania Mexicana Pyruvate Kinase (AID 945).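 Note: 0% = DMSO only neutral control wells.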 Summed up:
(§1)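 The enzyme is a highly purified E451W mutant of LmPYK used at 0.2 nM. It converts 0.5 mM PEP and 0.1 mM ADP over 1 h at room temperature; product ATP is quantified by luciferase luminescence relative to DMSO controls.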

In test [16] the target is Pyruvate kinase PKM (Homo sapiens) (UniProt P14618). The test can be described thus: qHTS Assay for Activators of Human Muscle Pyruvate Kinase (AID 954; active = well fitted curve in the direction sought with a large enough effect, not every such curve was filed as active;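 note: 0% = uninhibited enzyme and -100% = no enzyme or full thiadiazolimine inhibition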). In a few lines:
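Luminescence from a luciferase ATP-detection/stop reagent reported PKM2 activity. Reactions contained 0.1 nM purified human enzyme, 0.5 mM PEP, 0.1 mM ADP and 7 mM MgCl2 at pH 7.2, run 1 h at RT.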

Test [17] has as its target Alpha-galactosidase A (Homo sapiens) (UniProt P06280). The test can be described thus: Counterscreen for Glucocerebrosidase Inhibitors: qHTS Assay for Human alpha-Galactosidase at pH 4.5 (AID 992). Note: 0% is about no effect. In a few lines: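 Enzyme at 2 nM final was combined with compound (0.7 nM to 77 uM) and 80 uM 4-methylumbelliferyl alpha-D-galactopyranoside in 50 mM citric acid, 0.005% Tween-20, pH 4.5. After 20 min at room temperature, fluorescence was read (Ex 365/Em 440 nm); AC50 came from Hill fits.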

Test [18] has as its target alpha-glucosidase (Oryza sativa, rice) (UniProt Q653V4). The test can be described thus: Counterscreen for Glucocerebrosidase Inhibitors: qHTS Assay for Rice alpha-Glucosidase at pH 5.0 (AID 997).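 Note: 0% = full activity with enzyme and -100% = basal without enzyme.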 Summed up:
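Rice alpha-glucosidase (4 nM final) with 400 uM 4-methylumbelliferyl-alpha-D-glucopyranoside in citrate buffer pH 5.0, 20 min at room temperature, stopped at pH 10; fluorescence 365/440 nm, compounds 0.7 nM–77 uM, AC50 from Hill fits.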

The nature of test [19]: NFAT Signaling Pathway (AID 444; active = well fitted curve in either direction with a large enough effect, not every such curve was filed as active). Conditions: Jurkat NFAT-bla M1, carbachol, beta-lactamase ratio, 5 h; at 7.69 µM (top of the series) unless noted. In a few lines:
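Read-out: CCF4 FRET ratio (460 nm/530 nm) after 1 h RT dye loading, used for %activity and AC50 from titration series. Cells: Jurkat NFAT-β-lactamase/M1 line, treated with compound plus 1 uM carbachol for 5 h, 37 °C.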

Test [20] concerns the target Guanine nucleotide-binding protein G(i) subunit alpha-1 (Homo sapiens) (UniProt P63096). The test can be described thus: qHTS Assay for Inhibitors of RGS12 GoLoco Motif Activity (Green Fluorophore) (AID 879).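 Note: 0% = labeled peptide with Gαi1 and full inhibition = labeled peptide alone without protein; negative values mean loss of peptide binding seen as reduced polarization.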 In a few lines: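 Fluorescence polarization assay: 50 nM Gαi1 with 10 nM FITC-labeled RGS12 GoLoco peptide in 10 mM Tris pH 7.5, 150 mM NaCl, 0.1 mM GDP, 0.05% NP40, 10 min at room temperature with compound.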

Test [21] in a line: qHTS Assay for Identification of Small Molecule Antagonists for Thrombopoietin (TPO) Signaling Pathway (AID 918). Note: potency is the fitted concentration of half-maximal effect; nearly all actives have a fitted effect of over 60% in size. The note with it: TPO-dependent cell signaling reporter, antagonist mode. Summed up: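 Ba/F3 (murine, hTPO-R, GPIIb-luc reporter); overnight IL-3 withdrawal; cpd + TPO 26 pM final (EC50); 24 h 37 C/5% CO2; Steadylite luminescence after 10 min RT.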
For test [22], the target named is Pyruvate kinase (Leishmania mexicana) (UniProt Q27686). The test can be described thus: qHTS Validation Assay for Activators of Leishmania Mexicana Pyruvate Kinase (AID 959). In a few lines:
as §1

Chain of Pyruvate kinase (Leishmania mexicana) (Q27686 2-499 E452W): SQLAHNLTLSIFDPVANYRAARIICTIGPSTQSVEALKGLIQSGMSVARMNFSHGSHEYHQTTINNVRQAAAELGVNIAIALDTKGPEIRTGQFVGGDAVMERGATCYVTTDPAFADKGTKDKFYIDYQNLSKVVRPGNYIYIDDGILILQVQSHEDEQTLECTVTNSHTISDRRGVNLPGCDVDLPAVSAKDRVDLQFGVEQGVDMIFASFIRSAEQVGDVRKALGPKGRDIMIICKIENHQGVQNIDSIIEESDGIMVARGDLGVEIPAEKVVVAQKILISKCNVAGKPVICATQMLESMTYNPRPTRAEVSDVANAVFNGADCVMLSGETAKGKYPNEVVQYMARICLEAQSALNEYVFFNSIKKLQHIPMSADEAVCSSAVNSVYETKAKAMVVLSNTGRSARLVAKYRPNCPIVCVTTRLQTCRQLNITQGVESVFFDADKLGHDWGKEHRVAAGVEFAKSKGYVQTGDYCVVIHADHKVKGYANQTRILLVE
Chain of Pyruvate kinase PKM (Homo sapiens) (P14618 whole entry, looked up): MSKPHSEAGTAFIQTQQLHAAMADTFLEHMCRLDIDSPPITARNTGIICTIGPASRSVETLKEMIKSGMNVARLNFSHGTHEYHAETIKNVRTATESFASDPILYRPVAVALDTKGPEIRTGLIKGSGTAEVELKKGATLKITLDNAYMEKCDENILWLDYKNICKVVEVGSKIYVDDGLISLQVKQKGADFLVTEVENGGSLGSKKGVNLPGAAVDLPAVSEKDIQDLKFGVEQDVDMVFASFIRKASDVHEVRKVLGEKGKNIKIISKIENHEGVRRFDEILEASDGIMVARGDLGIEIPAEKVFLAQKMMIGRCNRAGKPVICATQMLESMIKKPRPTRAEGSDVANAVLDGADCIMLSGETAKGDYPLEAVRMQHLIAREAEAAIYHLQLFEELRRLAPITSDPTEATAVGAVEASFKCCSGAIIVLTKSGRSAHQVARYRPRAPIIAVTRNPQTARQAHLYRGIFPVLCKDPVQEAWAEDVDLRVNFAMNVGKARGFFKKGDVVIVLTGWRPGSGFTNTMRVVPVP
Chain of Alpha-galactosidase A (Homo sapiens) (P06280 whole entry, looked up): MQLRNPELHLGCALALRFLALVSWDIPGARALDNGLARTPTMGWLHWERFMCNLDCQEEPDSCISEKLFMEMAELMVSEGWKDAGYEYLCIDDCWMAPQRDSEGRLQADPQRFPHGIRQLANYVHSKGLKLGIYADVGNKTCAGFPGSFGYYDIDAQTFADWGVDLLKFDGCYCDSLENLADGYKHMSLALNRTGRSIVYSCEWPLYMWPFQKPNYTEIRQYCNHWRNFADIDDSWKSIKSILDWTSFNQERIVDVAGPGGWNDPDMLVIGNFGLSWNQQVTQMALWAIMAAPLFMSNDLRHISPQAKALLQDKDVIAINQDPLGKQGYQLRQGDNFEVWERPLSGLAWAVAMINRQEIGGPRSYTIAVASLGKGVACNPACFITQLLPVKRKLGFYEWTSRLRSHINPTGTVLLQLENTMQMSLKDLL
Chain of 3',5'-cyclic-AMP phosphodiesterase 4B (Homo sapiens) (Q07343 whole entry, looked up): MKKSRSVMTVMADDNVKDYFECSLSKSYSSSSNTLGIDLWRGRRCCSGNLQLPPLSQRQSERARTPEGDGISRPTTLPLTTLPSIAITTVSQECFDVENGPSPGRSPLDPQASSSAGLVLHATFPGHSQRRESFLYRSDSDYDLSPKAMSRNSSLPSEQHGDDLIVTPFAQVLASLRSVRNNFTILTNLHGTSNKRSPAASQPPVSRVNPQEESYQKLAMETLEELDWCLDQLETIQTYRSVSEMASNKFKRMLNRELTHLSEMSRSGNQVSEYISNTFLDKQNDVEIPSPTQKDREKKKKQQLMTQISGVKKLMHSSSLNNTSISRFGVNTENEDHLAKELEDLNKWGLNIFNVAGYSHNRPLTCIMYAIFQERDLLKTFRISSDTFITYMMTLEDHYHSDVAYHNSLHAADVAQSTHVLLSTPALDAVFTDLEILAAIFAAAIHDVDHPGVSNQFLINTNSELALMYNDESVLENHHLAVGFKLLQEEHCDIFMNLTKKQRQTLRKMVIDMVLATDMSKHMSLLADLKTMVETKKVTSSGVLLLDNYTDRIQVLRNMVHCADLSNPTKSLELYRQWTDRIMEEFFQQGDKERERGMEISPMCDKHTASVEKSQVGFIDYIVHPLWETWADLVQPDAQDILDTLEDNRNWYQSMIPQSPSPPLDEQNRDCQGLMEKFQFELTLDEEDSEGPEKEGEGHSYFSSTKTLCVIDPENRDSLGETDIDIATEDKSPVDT
Chain of Cytochrome P450 2C19 (Homo sapiens) (P33261 whole entry, looked up): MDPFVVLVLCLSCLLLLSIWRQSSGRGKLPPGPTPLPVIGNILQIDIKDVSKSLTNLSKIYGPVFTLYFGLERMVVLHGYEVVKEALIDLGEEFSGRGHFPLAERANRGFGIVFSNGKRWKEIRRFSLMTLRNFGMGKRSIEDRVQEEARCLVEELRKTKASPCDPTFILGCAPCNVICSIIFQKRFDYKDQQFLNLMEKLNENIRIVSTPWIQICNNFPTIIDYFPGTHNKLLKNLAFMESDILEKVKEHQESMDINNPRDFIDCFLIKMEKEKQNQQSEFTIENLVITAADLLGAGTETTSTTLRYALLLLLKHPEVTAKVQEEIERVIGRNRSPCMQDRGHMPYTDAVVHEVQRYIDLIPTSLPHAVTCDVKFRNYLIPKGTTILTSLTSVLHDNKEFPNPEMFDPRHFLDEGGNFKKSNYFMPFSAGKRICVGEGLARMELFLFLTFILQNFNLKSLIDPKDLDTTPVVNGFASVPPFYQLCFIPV
Chain of Cytochrome P450 1A2 (Homo sapiens) (P05177 whole entry, looked up): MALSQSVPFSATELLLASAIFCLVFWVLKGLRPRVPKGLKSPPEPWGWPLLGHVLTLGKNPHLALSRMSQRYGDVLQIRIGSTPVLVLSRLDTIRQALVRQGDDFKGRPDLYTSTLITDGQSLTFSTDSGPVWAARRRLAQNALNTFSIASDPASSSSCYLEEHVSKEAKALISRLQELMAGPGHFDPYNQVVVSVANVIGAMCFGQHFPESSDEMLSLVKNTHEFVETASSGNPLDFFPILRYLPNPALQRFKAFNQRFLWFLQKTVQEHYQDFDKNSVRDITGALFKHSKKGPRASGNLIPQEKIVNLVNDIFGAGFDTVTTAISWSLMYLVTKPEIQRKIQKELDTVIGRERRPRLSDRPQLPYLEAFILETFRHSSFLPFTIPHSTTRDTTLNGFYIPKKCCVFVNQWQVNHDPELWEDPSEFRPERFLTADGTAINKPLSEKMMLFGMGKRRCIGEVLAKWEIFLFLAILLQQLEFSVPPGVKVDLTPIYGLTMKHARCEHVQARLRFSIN
Chain of Guanine nucleotide-binding protein G(i) subunit alpha-1 (Homo sapiens) (P63096 whole entry, looked up): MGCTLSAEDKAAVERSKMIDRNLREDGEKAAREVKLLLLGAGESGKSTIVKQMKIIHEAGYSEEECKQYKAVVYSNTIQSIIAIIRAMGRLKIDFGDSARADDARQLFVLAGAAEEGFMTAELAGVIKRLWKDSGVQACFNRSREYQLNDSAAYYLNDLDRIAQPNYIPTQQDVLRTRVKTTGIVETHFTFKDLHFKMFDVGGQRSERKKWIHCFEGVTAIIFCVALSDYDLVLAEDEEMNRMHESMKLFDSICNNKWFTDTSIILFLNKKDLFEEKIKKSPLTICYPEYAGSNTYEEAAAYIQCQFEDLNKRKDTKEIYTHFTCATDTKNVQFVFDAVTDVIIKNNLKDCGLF

For `C[C@@H](COc1ccc(/C=C\c2ccccc2)cc1)[N+](C)(C)C`, in test [1], the activity change, negative = inhibition is -11.9% [at 38 µM]. Besides, the Potency result in test [2], in test [6], in test [7], in test [8], in [9] and in test [10] was “inactive” in each case. Besides, the Potency entry in test [11] and in test [18] was “inactive” in each case. For the same molecule, the activity, negative = inhibition in test [3] was -2.8% [at 38 µM]. In addition, the Potency in [4] was greater than 46 µM; in test [5], greater than 46 µM; in test [13] it was 4.47 µM (active); in test [14], 7.08 µM (active). The molecule was called inactive in test [12], in test [15], in test [16] and in test [17].
With `CC(=O)Nc1c(C)cc(OCC(=O)O)cc1C`, the activity change, negative = inhibition in test [1] was -0.915%; in test [19] it was 19.3%. Besides, the activity, negative = inhibition in [3] was 12.5%. Moreover, in test [5], the Potency was greater than 9.22 µM. The Potency entry in [6] and in [7] was “inactive” each time.
Turning to `O=S(=O)(NCCNC/C=C\c1ccc(Br)cc1)c1cccc2cnccc12`, the activity change, negative = inhibition in test [1] was 2.61% [at 38 µM]; in [19], -7.5% [at 38 µM]. In addition, the Potency was greater than 46 µM in test [4], greater than 46 µM in test [5], 10 µM (active) in [21] and 14.1 µM (active) in test [13]. In addition, the Potency result in test [6] and in [18] was “inactive” throughout. In addition, the outcome in test [20], in test [15], in test [16] and in [17] was inactive.
Take `CO/N=C(\C(=O)N[C@@H]1C(=O)N2C(C(=O)O)=C(CSc3nc(=O)c(O)nn3C)CS[C@@H]12)c1csc(N)n1`: the activity change, negative = inhibition in [1] was -11.1% [at 38 µM]; in test [19] it was 4.37% [at 38 µM]. Further, the values for the Potency in test [4], in test [5] and in test [22] were greater than 46 µM, greater than 46 µM and 25.1 µM (active), respectively. Moreover, the Potency entry in test [7], in test [10], in [14] and in test [18] was “inactive” throughout. The outcome in test [12], in test [15], in test [16] and in test [17] was inactive.
As for `C[N+](C)(C)c1cc2c(nn1)Nc1ccccc1S2`, the activity change, negative = inhibition in test [1] is -0.66%. In addition, the Potency was 2 µM (active) in [2], greater than 46 µM in [4] and greater than 9.22 µM in test [5]. Moreover, the activity, negative = inhibition in test [3] was 19.9%. Moreover, the Potency result in test [6] and in [7] was “inactive” in each case.
Consider `CC[N+](C)(CC)CCN1C(=O)c2ccccc2S1(=O)=O`, for which the activity change, negative = inhibition is 7.73% in test [1] and 6.78% in test [19]. The activity, negative = inhibition in test [3] is -3.07%. Moreover, the figures for the Potency in [4] and in test [5] were greater than 46 µM and greater than 9.22 µM, respectively. In addition, the Potency entry in test [6], in test [7] and in test [11] was “inactive” throughout.
